Measured values taken from PubChem BioAssay (NCATS).
“And” between values parts separate entries of the source, which are not always exact repeats. Identical values can stand only once. Records with an inconclusive call do not appear. The source made the active and inactive calls. Unless noted, calls follow the shape of the dose curve; as a rule, active = well fitted curve in the direction sought with a large enough effect; inconclusive = small, poorly fitted or top-dose-only effect, or another doubt; inactive = no such curve, though single readings can be large; an effect the other way counts as inactive or inconclusive.

Tests used:
[1] = Cell Viability - Jurkat (AID 426;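 active = dose-dependent loss of cell ATP signal giving a full or clear fitted curve, ranked by lower potency value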; also: potency is read from the fitted curve at half-maximal effect); conditions: qHTS
Outline: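 Jurkat (clone E6-1, human T-cell leukemia) cells, 5000/well in complete medium, were exposed to compound for 40 hr at 37 °C. Viability was read as intracellular ATP by CellTiter-Glo luminescence; AC50 came from Hill fits of concentration-response data.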

[2] = Cell Viability - Hek293 (AID 427;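 active = compounds whose dose-response curve shows a full or clear partial loss of cell viability, called from curve shape rather than a numeric limit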;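 also: potency is read from the fitted curve at half-maximal effect; cells exposed to compound for 40 hours at 37 °C before reading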); conditions: qHTS
Outline: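 Luminescent ATP read-out (CellTiter-Glo, 20 min RT) after 40 hr compound exposure at 37 °C in complete medium. Signal normalized to DMSO (basal) and 100 uM tamoxifen (100% inhibition); concentration-response fitted with the standard Hill equation to give AC50.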

[3] = Cellular Toxicity (caspase-3) H-4-II-E (AID 663); conditions: H-4-II-E rat hepatoma, scaled: DMSO 0%, 100 µM tamoxifen 100%; series mostly up to 92.2 µM;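 also: cells exposed to compound for 16 hr before readout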
Outline: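 Rat hepatoma H-4-II-E cells (1500/well) plated 5 hr, then exposed to compound titrations for 16 hr at 37 °C. Caspase-Glo 3/7 luminescence read after 20 min at RT; data normalized to DMSO and 100 uM tamoxifen, AC50 from Hill fits.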

[4] = Cellular Toxicity (caspase-3) N2a (AID 665); conditions: N2a cells, luminescence, normalized: DMSO 0%, 10 µM staurosporine 100%; at 92.2 µM (top of the series);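 also: compound exposure lasted 16 h at 37 °C before readout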
Outline: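 Mouse N2a neuroblastoma cells (1500/well) were treated with compounds for 16 h at 37 °C, then caspase-3/7 activity was read by Caspase-Glo luminescence after 1 h at room temperature. Data were normalized to DMSO and 10 uM staurosporine; AC50 from Hill fits.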

[5] = MultiTox-Fluor Cytotoxicity Assay - LYMP1-001 - Dead Cells (AID 946); conditions: LYMP1-001 lymphoblastoid cells, dead-cell protease fluorescence; series mostly up to 92.2 µM;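 also: 0% = DMSO and 100% = tetraoctylammonium bromide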
Outline: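 AC50 from Hill fit of concentration-response; data normalized to DMSO (basal) and 15 uM tetraoctylammonium bromide (100%). LYMP1-001 lymphoblastoid cells, 2500/well, 16 hr compound at 37 C; dead-cell protease fluorescence, Ex/Em 485/520.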

[6] = Cell Viability - LYMP1-002 - Assay at 16 hr (AID 948); conditions: LYMP1-002 lymphoblastoid cell viability; series mostly up to 92.2 µM;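 also: 0% = DMSO alone and full effect = 92 µM tetraoctylammonium bromide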
Outline: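 In this qHTS, lymphoblastoid LYMP1-002 cells (human) receive compounds for 16 hr at 37 C. Viability is taken from CellTiter-Glo ATP luminescence, and AC50 derives from standard Hill fits.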

[7] = MultiTox-Fluor Cytotoxicity Assay - LYMP1-003 - Dead Cells (AID 961); conditions: LYMP1-003 lymphoblastoid cells, dead-cell protease fluorescence; series mostly up to 92.2 µM;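 also: 0% = DMSO and 100% = tetraoctylammonium bromide; nearly all actives have a fitted effect of over 70% in size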
Outline: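 Human lymphoblastoid LYMP1-003 cells (2500/well) were treated with compounds for 16 hr at 37 C in complete medium. Dead-cell protease release was read by bis-AAF-R110 fluorescence (Ex/Em 485/520). AC50 came from Hill fits, normalized to DMSO and 15 uM tetraoctylammonium bromide.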

[8] = Cell Viability - LYMP1-003 - Assay at 24 hr (AID 963); conditions: LYMP1-003 lymphoblastoid cell viability; series mostly up to 92.2 µM;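 also: plate controls were DMSO only for no effect and tetraoctylammonium bromide positive control for full effect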
Outline: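 Human lymphoblastoid LYMP1-003 cells (2500/well) were rested 5 hr at 37 C, then exposed to compounds in complete medium for 24 hr at 37 C. Cellular ATP was quantified by CellTiter-Glo luminescence, and AC50 values came from Hill fits of concentration-response data.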

[9] = Cell Viability - LYMP2-011 (AID 969); conditions: LYMP2-011 lymphoblastoid cells viability; series mostly up to 92.2 µM;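 also: 0% = DMSO only and full inhibition = 92 µM tetraoctylammonium bromide; nearly all actives have a fitted effect of over 60% in size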
Outline: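 Human lymphoblastoid cells (2500/well) were plated in complete medium, preincubated 5 hr at 37 C, then exposed to compounds for 24 hr at 37 C. Intracellular ATP was read by CellTiter-Glo luminescence, and AC50 came from Hill-equation concentration-response fits.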

[10] = Cell Viability - LYMP2-013 (AID 970); conditions: LYMP2-013 lymphoblastoid cells viability; series mostly up to 92.2 µM;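 also: 0% = DMSO only and full inhibition = tetraoctylammonium bromide control; nearly all actives have a fitted effect of over 55% in size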
Outline: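 Human lymphoblastoid cells, 2500/well, were preincubated 5 hr at 37 C, then treated with compounds for 24 hr at 37 C in complete medium. Intracellular ATP was read by CellTiter-Glo luminescence; AC50 from Hill-equation fits of concentration-response data.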

[11] = Cell Viability - LYMP2-023 (AID 975); conditions: LYMP2-023 lymphoblastoid cell viability; series mostly up to 92.2 µM;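 also: cellular ATP measured by luciferase luminescence as viability proxy; plate controls were DMSO only for no effect and 92 µM tetraoctylammonium bromide control for full effect; nearly all actives have a fitted effect of over 55% in size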
Outline: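 Human lymphoblastoid cells (2500/well) were preincubated 5 hr at 37 C, then exposed to compounds for 24 hr at 37 C in complete medium. Cellular ATP was read by CellTiter-Glo luminescence, and AC50 came from Hill-equation fits.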

[12] = Cell Viability - LYMP2-025 (AID 976); conditions: LYMP2-025 lymphoblastoid cell viability; series mostly up to 92.2 µM;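 also: plate controls were DMSO only for no effect and tetraoctylammonium bromide control for full effect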
Outline: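 Human lymphoblastoid LYMP2-025 cells (2500/well) were pre-incubated 5 hr at 37 C, then treated with compounds for 24 hr at 37 C in complete medium. Viability was read as intracellular ATP by CellTiter-Glo luminescence; AC50 from Hill fits.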

[13] = Cell Viability - LYMP2-006 (AID 978); conditions: LYMP2-006 lymphoblastoid cell viability, qHTS; series mostly up to 92.2 µM; also: % is scaled to controls: 0 for no effect and ±100 for the full control effect; nearly all actives have a fitted effect of over 60% in size
Outline: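 In this cytotoxicity screen, the human lymphoblastoid line grew in complete medium with test compounds for 24 hr at 37 C. Cellular ATP served as the viability signal.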

[14] = Cell Viability - LYMP2-008 (AID 980); conditions: LYMP2-008 lymphoblastoid cell viability, qHTS; series mostly up to 92.2 µM; also: % is scaled to controls: 0 for no effect and ±100 for the full control effect; nearly all actives have a fitted effect of over 60% in size
Outline: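 Human lymphoblastoid cells (2500/well) were plated, held 5 hr at 37 C, then exposed to compounds for 24 hr at 37 C in complete medium. Intracellular ATP was read by CellTiter-Glo luminescence; AC50 from Hill-fitted concentration-response.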

[15] = Cell Viability - LYMP2-018 (AID 985); conditions: LYMP2-018 lymphoblastoid cells, viability (qHTS); series mostly up to 92.2 µM;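 also: compound exposure lasted 24 hr at 37 °C; plate controls were DMSO only for no effect and tetraoctylammonium bromide at 92 µM for full effect; nearly all actives have a fitted effect of over 50% in size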
Outline: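 Human lymphoblastoid cells (2500/well) were pre-incubated 5 hr at 37 C, then exposed to compounds for 24 hr at 37 C in complete medium. Viability was read as intracellular ATP by CellTiter-Glo luminescence; AC50 values came from Hill-equation fits.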

[16] = Cell Viability - LYMP2-026 (AID 989); conditions: LYMP2-026 lymphoblastoid cell viability, qHTS; series mostly up to 92.2 µM; also: % is scaled to controls: 0 for no effect and ±100 for the full control effect; nearly all actives have a fitted effect of over 50% in size
Outline: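 Human lymphoblastoid cells (2500/well) in complete medium were preincubated 5 hr at 37 C, then exposed to compounds for 24 hr at 37 C. Cellular ATP was read by CellTiter-Glo luminescence; AC50 from Hill-equation fits of concentration-response data.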

[17] = Cell Viability - LYMP1-002 - Assay at 24 hr (AID 993); conditions: LYMP1-002 lymphoblastoid cells viability; series mostly up to 92.2 µM; also: % is scaled to controls: 0 for no effect and ±100 for the full control effect
Outline: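 Human lymphoblastoid LYMP1-002 cells, 2500/well in complete medium, were treated with compounds for 24 h at 37 C; intracellular ATP was read by CellTiter-Glo luminescence. AC50 values came from Hill-equation fits of qHTS concentration-response data.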

[18] = qHTS assay for small molecule agonists of the antioxidant response element (ARE) signaling pathway measured by Nrf2-dependant transcriptional activity - cell viability counter screen (AID 720653; active = well fitted curve in the direction sought with a large enough effect in the repeat runs; an effect the other way counts as inactive or inconclusive; also: % is scaled to controls: 0 for no effect and ±100 for the full control effect); conditions: ARE-bla HepG2 viability, CellTiter-Glo ATP luminescence, 16 h; hits give low values
Outline: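 ARE-bla HepG2 cells treated with compounds for 16 h at 37C; this counter screen measures viability as intracellular ATP by CellTiter-Glo luminescence after 30 min at room temperature.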

[19] = qHTS assay for cell viability of HEK293 cells (AID 743288); conditions: ATP luminescence (CellTiter-Glo), 18 h; max response: hits give low values; also: % is scaled to controls: 0 for no effect and ±100 for the full control effect; nearly all actives have a fitted effect of over 50% in size
Outline: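 Luminescent ATP quantitation served as the viability read-out. Cells (parental HEK293, 2,000/well) received compounds after at least 5 h at 37 C and were exposed for 18 h before a 30 min room-temperature reagent step.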

[20] = qHTS assay for cell viability of the p53RE-bla HCT-116 cell line (AID 743292); conditions: p53RE-bla HCT-116 viability, ATP luminescence, 16 h; series mostly up to 95 µM; also: % is scaled to controls: 0 for no effect and ±100 for the full control effect; nearly all actives have a fitted effect of over 55% in size
Outline: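 CellSensor p53RE-bla HCT-116 cells (4,000/well) pre-incubated 5 h at 37 C, then exposed to compounds in DMSO for 16 h at 37 C. Viability read as ATP content by CellTiter-Glo luminescence after 30 min at room temperature.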

O=[N+]([O-])c1cccc2ccccc12
inactive: Potency [1] > 92 µM | Potency [2] > 92 µM | outcome [3] | caspase-3 activation [4] -0.0738% | Potency [5] | Potency [6] | Potency [7] | Potency [8] | Potency [9] | Potency [10] | Potency [11] | Potency [12] | Potency [13] | Potency [14] | Potency [15] | Potency [16] | Potency [17] | max response [18] 8.97% and -15.3% | max response [19] -12% and 2.53% | Potency [20]

COc1ccc(C=O)cc1OC
inactive: Potency [1] > 92 µM | Potency [2] > 92 µM | outcome [3] | caspase-3 activation [4] -1.73% | Potency [5] | Potency [6] | Potency [7] | Potency [8] | Potency [9] | Potency [10] | Potency [11] | Potency [12] | Potency [13] | Potency [14] | Potency [15] | Potency [16] | Potency [17] | max response [18] -2.79% and -2.46% | max response [19] -6.04% and -11.4% | Potency [20]

CCOP(=S)(OCC)SCSC(C)(C)C
inactive: Potency [1] > 92 µM | Potency [2] > 92 µM | outcome [3] | caspase-3 activation [4] -3.31% | Potency [5] | Potency [6] | Potency [7] | Potency [8] | Potency [9] | Potency [10] | Potency [11] | Potency [12] | Potency [13] | Potency [14] | Potency [15] | Potency [16] | Potency [17] | max response [18] -1.33% and 1.99% | max response [19] -9.58% and -1.13% | Potency [20]

ClC(Cl)(Cl)c1ccccc1
inactive: Potency [1] > 92 µM | Potency [2] > 92 µM | outcome [3] | caspase-3 activation [4] -0.73% and -1.88% | Potency [5] | Potency [6] | Potency [7] | Potency [8] | Potency [9] | Potency [10] | Potency [11] | Potency [12] | Potency [13] | Potency [14] | Potency [15] | Potency [16] | Potency [17] | max response [18] -1.54% and 10.3% | max response [19] -4.96% and -3.96% | Potency [20]

Clc1nc(Cl)nc(Nc2ccccc2Cl)n1
inactive: Potency [1] > 92 µM | Potency [2] > 92 µM | outcome [3] | caspase-3 activation [4] 0.587% | Potency [5] | Potency [6] | Potency [7] | Potency [8] | Potency [9] | Potency [10] | Potency [11] | Potency [12] | Potency [13] | Potency [14] | Potency [15] | Potency [16] | Potency [17] | max response [18] -2.86% and -6.99% | max response [19] 1.75% and 3.89% | Potency [20]

CCCCOCCOP(=O)(OCCOCCCC)OCCOCCCC
inactive: Potency [1] > 92 µM | Potency [2] > 92 µM | outcome [3] | caspase-3 activation [4] -1.18% | Potency [5] | Potency [6] | Potency [7] | Potency [8] | Potency [9] | Potency [10] | Potency [11] | Potency [12] | Potency [13] | Potency [14] | Potency [15] | Potency [16] | Potency [17] | max response [18] -2.06% and 1.41% | max response [19] -5.77% and -12.8% | Potency [20]

ClC(Cl)=C(Cl)Cl
inactive: Potency [1] > 92 µM | Potency [2] > 92 µM | outcome [3] | caspase-3 activation [4] 0.443% and 1.4% | Potency [5] | Potency [6] | Potency [7] | Potency [8] | Potency [9] | Potency [10] | Potency [11] | Potency [12] | Potency [13] | Potency [14] | Potency [15] | Potency [16] | Potency [17] | max response [18] 5.48% and 2.15% | max response [19] 2.96% and -9.63% | Potency [20]

CC(=O)[O-].CC(=O)[O-].O.O.O.[Pb+2]
inactive: Potency [1] > 92 µM | Potency [2] > 92 µM | outcome [3] | caspase-3 activation [4] 0.731% and -2.95% | Potency [5] | Potency [6] | Potency [7] | Potency [8] | Potency [9] | Potency [10] | Potency [11] | Potency [12] | Potency [13] | Potency [14] | Potency [15] | Potency [16] | Potency [17] | max response [18] -9.67% and 5.41% | max response [19] -11.3% and -5.22% | Potency [20]
